According to PubChem BioAssay AID651592 (Sanford-Burnham Center for Chemical Genomics, 2012):
Activity calls are given as the source filed them.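 Rule for the calls: active = NF-kB reporter IC50 at most 10 µM, IL-8 IC50 within fivefold of it with bacterial filtrate but not with TNF-alpha; inactive = the rest.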

assay: inhibitors of NFkB activation in CF airway cells, SAR follow-up, KKLEB cells, panel, IL8 HTRF, NFkB-GFP (AID 651592); details: PAF/TNFa-induced NFkB-GFP / IL8 HTRF, CF-PAF assay, mean of runs;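 note: immortalized cystic fibrosis airway epithelial KKLEB cells with an NF-kB GFP reporter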

outcome, active:
CCOc1ccc(NCc2cc3c(-c4ccc(F)cc4)nn(-c4ccccc4)c3[nH]c2=O)cc1
O=C(Nc1ccc(N2CCN(C(=O)c3ccccc3Cl)CC2)cc1)c1ccccc1
O=C(Nc1ccc(N2CCN(C(=O)c3ccc(F)cc3)CC2)cc1)c1cncc(Br)c1
O=C(Nc1ccc(N2CCN(C(=O)c3ccccc3)CC2)cc1)c1cncc(Br)c1
O=C(Nc1ccc(N2CCN(C(=O)c3ccccc3Cl)CC2)cc1)c1cncc(Br)c1

outcome, inactive:
O=C(Nc1ccc(N2CCN(C(=O)c3ccccc3F)CC2)cc1)c1ccncc1
O=C(Nc1ccc(N2CCN(C(=O)c3ccccc3)CC2)cc1)c1ccncc1
O=C(Nc1ccc(N2CCN(C(=O)c3ccccc3F)CC2)cc1)c1cccnc1
O=C(Nc1ccc(N2CCN(C(=O)c3ccccc3)CC2)cc1)c1ccccn1
O=C(Nc1ccc(N2CCN(C(=O)c3ccccc3Cl)CC2)cc1)c1cc(Br)cc(Br)c1
CCOc1ccc(NCc2cc3c(C)nn(-c4ccccc4)c3[nH]c2=O)cc1
O=C(Nc1ccc(N2CCN(C(=O)c3ccccc3Cl)CC2)cc1)c1cccnc1
O=C(Nc1ccc(N2CCN(C(=O)c3ccccc3Cl)CC2)cc1)c1cccc(Br)c1
Cc1ccc(CNCc2cc3c(C(C)(C)C)nn(-c4ccccc4)c3[nH]c2=O)cc1
O=C(Nc1ccc(N2CCN(C(=O)c3ccc(F)cc3)CC2)cc1)c1ccncc1
O=C(Nc1ccc(N2CCN(C(=O)c3ccc(F)cc3)CC2)cc1)c1ccccc1
O=C(Nc1ccc(N2CCN(C(=O)c3ccccc3F)CC2)cc1)c1ccccc1
O=C(Nc1ccc(N2CCN(C(=O)c3ccccc3F)CC2)cc1)c1cccc(Br)c1
O=C(Nc1ccc(N2CCN(C(=O)c3ccccc3)CC2)cc1)c1cccnc1
O=C(Nc1ccc(N2CCN(C(=O)c3ccc(F)cc3)CC2)cc1)c1cc(Br)cc(Br)c1
O=C(Nc1ccc(N2CCN(C(=O)c3ccc(F)cc3)CC2)cc1)c1cccnc1
CCOc1ccc(NCc2cc3c(C(C)(C)C)nn(-c4ccccc4)c3[nH]c2=O)cc1
O=C(Nc1ccc(N2CCN(C(=O)c3ccccc3)CC2)cc1)c1cccc(Br)c1
O=C(Nc1ccc(N2CCN(C(=O)c3ccccc3)CC2)cc1)c1ccccc1
O=C(Nc1ccc(N2CCN(C(=O)c3ccccc3F)CC2)cc1)c1ccccn1
O=C(Nc1ccc(N2CCN(C(=O)c3ccccc3Cl)CC2)cc1)c1ccncc1
CCOc1ccc(NCc2cc3c(C(C)(C)C)nn(-c4ccc(Cl)cc4)c3[nH]c2=O)cc1
O=C(Nc1ccc(N2CCN(C(=O)c3ccccc3Cl)CC2)cc1)c1ccccn1
O=C(Nc1ccc(N2CCN(C(=O)c3ccccc3F)CC2)cc1)c1cc(Br)cc(Br)c1
O=C(Nc1ccc(N2CCN(C(=O)c3ccccc3)CC2)cc1)c1cc(Br)cc(Br)c1
O=C(Nc1ccc(N2CCN(C(=O)c3ccc(F)cc3)CC2)cc1)c1ccccn1
O=C(Nc1ccc(N2CCN(C(=O)c3ccc(F)cc3)CC2)cc1)c1cccc(Br)c1
CCOc1ccc(NCc2cc3c(-c4ccc(OC)c(OC)c4)nn(-c4ccccc4)c3[nH]c2=O)cc1
Cc1ccc(NCc2cc3c(C(C)(C)C)nn(-c4ccccc4)c3[nH]c2=O)cc1
